{
  "source": "PubChem BioAssay (NCATS)",
  "note": "Records with an inconclusive call do not appear. Activity calls are given as the source filed them. Calls come from the whole dose curve; as a rule, active = well fitted inhibition curve with a large enough effect; inconclusive = small, poorly fitted or top-dose-only effect; inactive = flat fitted curve, though single readings scatter. % is set by controls: 0 for no effect and ±100 for the full control effect.",
  "data": [
    {"assay": "qHTS to identify inhibitors of the type 1 interferon - major histocompatibility complex class I in skeletal muscle: primary screen against the NCATS LOPAC collection (AID 1347405);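 note: lytic HiBiT luminescence reporting HLA-B protein level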", "settings": "iHSKM muscle cells, IFN-b-induced MHC-I HiBiT luminescence, 24 h; series mostly up to 45.9 µM; activity change, negative = inhibition: at the top concentration", "source_text": "Assay Submitter (PI): Travis B. Kinder Ph.D. & James Inglese Ph.D.\nAssay Development and Screening Technology Laboratory (ADST)\nNational Center for Advancing Translational Sciences (NCATS), Rockville, MD\nNational Institute of Health (NIH), Bethesda, Maryland\nIdiopathic inflammatory myopathies, collectively referred to as myositis, are a group of rare autoimmune diseases characterized by skeletal muscle inflammation, weakness, and usually accompanied by systemic pathologies of the skin, lungs, or vasculature. Current immunosuppressive therapies and glucocorticoids are often not curative and are accompanied by harsh side effects, especially in children with juvenile myositis. We initiated a drug repurposing and development program to identify more targeted, less toxic therapeutics to treat myositis. Although its cause is not known, muscle from a subset of patients have an abundance of the inflammatory type 1 interferon (IFN) and a down-stream product major histocompatibility complex class I (MHC class I), which are both thought to contribute to damage and weakness. We conducted quantitative high throughput screening on 6,576 compounds (4,679 unique) through a series of cell-based assays to identify those that inhibit the IFN-stimulated expression of MHC class I in muscle precursor cells (myoblasts). The compound identification and evaluation strategy utilized a primary screen with reporter-tagged MHC class I in genome-engineered myoblasts, ATP content counter screen for viability, HLA-ABC immunofluorescence secondary screen, and HLA-B RT-qPCR tertiary screen.\nThe primary screen utilized CRISPR/Cas9 genome-engineering of immortalized human myoblasts, C25cl48, where a pro-luminescent reporter HiBit was fused to the C-terminus of endogenous MHC class I allele HLA-B*08:01 (HLA-B HiBit myoblasts). HiBit is an 11 amino acid fragment of NanoLuc luminescent reporter (Promega Corporation), and when complexed to the larger LgBit fragment, the reconstituted enzyme produces light in the presence of furimazine substrate (Schwinn et al., 2018). Briefly, HLA-B HiBit myoblasts were plated into 1536-well plates, treated with 4.0 ng/ml human IFN-beta and 1,280 compounds from the Library of Pharmacologically Active Compounds 1280 library (LOPAC1280, Sigma Aldrich) in a 7-point, 1:4.3 titration with a high final concentration of 46 uM. After 24 hrs of treatment, cells were assayed by Nano-Glo HiBiT Lytic Detection System (Promega) and luminescence measured by a ViewLux 1430 Ultra HTS (Perkin Elmer).\nSchwinn MK, Machleidt T, Zimmerman K, Eggers CT, Dixon AS, Hurst R, Hall MP, Encell LP, Binkowski BF, Wood K V. 2018. CRISPR-Mediated Tagging of Endogenous Proteins with a Luminescent Peptide. ACS Chem Biol 13:467-474. doi:10.1021/acschembio.7b00549\nPROTOCOL TABLE (as described by Inglese et al., 2007)\nSEQUENCE No. (e.g., 1, 2, 3, etc.); […] (e.g., Cells, Incubation, Reagent, etc.); VALUE; DESCRIPTION\n1a; Cells; 5 uL; Use a Multidrop Combi (Thermo Scientific) to seed 350 cells/well into nine Greiner 1536 well white/solid bottom, high base, TC plates in 5 ul/well of iHSKM growth medium (GM) without dexamethasone into columns 1+2. Add metal lids with gas-exchange holes\n1b; Cells; 5 uL; Use a Multidrop Combi (Thermo Scientific) to seed 350 cells/well into nine Greiner 1536 well white/solid bottom, high base, TC plates in 5 ul/well of iHSKM GM without dexamethasone + 4 ng/ml IFN-b into columns 3 - 48. Add metal lids with gas-exchange holes\n2; Incubate; 1 hr; Incubate at 37 C, 5% CO2, 95% RH\n3; Compounds; 23 nl; Use Pin Tool (Wako) to transfer DMSO control, ruxolitinib IFN-b inhibitor control [High Concentration = 80 uM final, 16-pt, 1:2 in duplicate], and library compounds in DMSO\n4; Incubate; 24 hrs; Incubate at 37 C, 5% CO2, 95% RH\n5; Dispense; 2.5 ul; Use BioRAPTR FRD (Beckman Coulter) to add HiBit lytic reagent\n6; Incubate; 10 min; Incubate in the dark at ambient temperature for lysis\n[…]", "values": [
      {"smiles": "CCN(CC)CC#CCOC(=O)C(O)(c1ccccc1)C1CCCCC1", "note": "(stereo not drawn)", "activity change, negative = inhibition": "-3.52% (inactive)"},
      {"smiles": "OCc1ccc(-c2nn(Cc3ccccc3)c3ccccc23)o1", "activity change, negative = inhibition": "-15.3% (inactive)"},
      {"smiles": "CC(C)NCC(O)c1ccc(NS(C)(=O)=O)cc1", "note": "(stereo not drawn)", "activity change, negative = inhibition": "-3.59% (inactive)"},
      {"smiles": "CC1CC2C3CCC4=CC(=O)C=C[C@]4(C)[C@@]3(F)[C@@H](O)C[C@]2(C)[C@@]1(O)C(=O)CO", "note": "(stereo partly drawn)", "activity change, negative = inhibition": "-18.1% (inactive)"},
      {"smiles": "CCN1CCCC1CNC(=O)c1cc(S(N)(=O)=O)ccc1OC", "note": "(stereo not drawn)", "activity change, negative = inhibition": "-8.6% (inactive)"},
      {"smiles": "NC(=O)c1cccc(N)c1", "activity change, negative = inhibition": "3.59% (inactive)"},
      {"smiles": "CCN(CC)CCn1c(=O)c(Cc2ccc(OC)cc2)nc2ccccc21", "activity change, negative = inhibition": "-0.0138% (inactive)"},
      {"smiles": "O=C(O)C1CCCN(CCC=C(c2ccccc2)c2ccccc2)C1", "note": "(stereo not drawn)", "activity change, negative = inhibition": "9.25% (inactive)"},
      {"smiles": "CCCCS(=N)(=O)CCC(N)C(=O)O", "note": "(stereo not drawn)", "activity change, negative = inhibition": "0.913% (inactive)"},
      {"smiles": "NC(=O)c1ccc2[nH]ccc2c1", "activity change, negative = inhibition": "-7.39% (inactive)"},
      {"smiles": "CC1=C(C(=O)O)N2C(=O)[C@@H](NC(=O)C(N)c3ccccc3)[C@H]2SC1", "note": "(stereo partly drawn)", "activity change, negative = inhibition": "0.706% (inactive)"},
      {"smiles": "CNS(=O)(=O)CCc1ccc2[nH]cc(C3CCN(C)CC3)c2c1", "activity change, negative = inhibition": "-4.25% (inactive)"},
      {"smiles": "Nc1nc(N)c2nc(CNc3ccc(C(=O)NC(CCC(=O)O)C(=O)O)cc3)cnc2n1", "note": "(stereo not drawn)", "activity change, negative = inhibition": "1.55% (inactive)"}
    ]}
  ]
}
